PubChem BioAssay (NCATS)
Inconclusive results are not listed. Activity calls are given as the source filed them. Calls follow the shape of the dose curve; as a rule, active = well fitted inhibition curve with a large enough effect; inconclusive = small, poorly fitted or top-dose-only effect; inactive = flat fitted curve, though single readings scatter.

Tested on: UISO
Assay: qHTS assay to identify novel small-molecules to repurpose for Merkel cell carcinoma treatment (AID 1296009); also: nearly all actives have a fitted effect of over 60% in size
Details: MCC and control cell lines, CellTiter-Glo viability, 72 h; series mostly up to 46 µM
Summary of the method: (§1)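 Cells were incubated with compound for 72 hr at 37 degree celsius before CellTiter-Glo addition. Luminescence was normalized with no-cell wells as full cytotoxicity and DMSO as baseline.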
Potency is read from the fitted curve at half-maximal effect.

SMILES	Potency
CC(C)(O)C=CC(=O)[C@](C)(O)[C@H]1[C@H](O)C[C@]2(C)[C@@H]3CC=C4[C@@H](C=C(O)C(=O)C4(C)C)[C@]3(C)C(=O)C[C@@]12C	166 nM (active)
C=C[C@@H]1CN2CCC1C[C@H]2[C@H](O)c1ccnc2ccccc12 (stereo partly specified)	inactive
O=C(O)c1cc(Oc2ccc(C(F)(F)F)cc2Cl)ccc1[N+](=O)[O-]	inactive
S=C(SSC(=S)N1CCCCC1)N1CCCCC1	94.4 nM (active)
CC[C@H]1C=CC=CC[C@@H](C)[C@H](O)[C@@](C)(O)C(=O)[C@@H](C)[C@H](O)[C@@H](C)C(=O)[C@@H](C)[C@H](O)[C@@H](C)C=CC(=O)O[C@@H]2[C@@H](C)[C@H](CC1)O[C@]1(CC[C@H](C)[C@H](C[C@@H](C)O)O1)[C@H]2C	1660 nM (active)
CC(=O)O[C@@]12CO[C@H]1C[C@H](O)[C@@]1(C)C(=O)[C@H](O)C3=C(C)[C@@H](O)C[C@@](O)([C@@H](OC(=O)c4ccccc4)[C@@H]21)C3(C)C	4180 nM (active)
CC(=O)[O][Hg][c]1ccccc1	841 nM (active)
CCCN1CCO[C@@H]2c3cc(O)ccc3OC[C@@H]21	inactive

Tested on: WaGa
Assay: as above
Details: MCC and control cell lines, CellTiter-Glo viability, 72 h; series mostly up to 46 µM
Summary of the method: as §1

SMILES	Potency
CC(C)(O)C=CC(=O)[C@](C)(O)[C@H]1[C@H](O)C[C@]2(C)[C@@H]3CC=C4[C@@H](C=C(O)C(=O)C4(C)C)[C@]3(C)C(=O)C[C@@]12C	93.5 nM (active)
C=C[C@@H]1CN2CCC1C[C@H]2[C@H](O)c1ccnc2ccccc12 (stereo partly specified)	inactive
O=C(O)c1cc(Oc2ccc(C(F)(F)F)cc2Cl)ccc1[N+](=O)[O-]	inactive
Cc1c(N)nc([C@H](CC(N)=O)NC[C@@H](N)C(N)=O)nc1C(=O)N[C@H](C(=O)N[C@@H](C)[C@H](O)[C@@H](C)C(=O)N[C@@H](C(=O)NCCc1nc(-c2nc(C(=O)NCCC[S+](C)C)cs2)cs1)[C@@H](C)O)C(O[C@H]1O[C@H](CO)[C@H](O)[C@@H](O)[C@@H]1O[C@H]1O[C@H](CO)[C@@H](O)[C@H](OC(N)=O)[C@H]1O)c1cnc[nH]1 (stereo partly specified)	3720 nM (active)
CC(C)Oc1cccc(NC(=O)c2ccccc2C(F)(F)F)c1	38600 nM (active)
CC[C@H]1C=CC=CC[C@@H](C)[C@H](O)[C@@](C)(O)C(=O)[C@@H](C)[C@H](O)[C@@H](C)C(=O)[C@@H](C)[C@H](O)[C@@H](C)C=CC(=O)O[C@@H]2[C@@H](C)[C@H](CC1)O[C@]1(CC[C@H](C)[C@H](C[C@@H](C)O)O1)[C@H]2C	662 nM (active)
COc1ccc2c(c[n+](C)c3c4cc5c(cc4ccc23)OCO5)c1OC	3320 nM (active)
CC(=O)[O][Hg][c]1ccccc1	473 nM (active)
